Experimental data published in PubChem BioAssay (NCI).
This is part of a sample that, as a whole, favours compounds with a hit. Of some 79,000 tested, about 15% had one in any assay. Cut-off read from the data, not from the text of the source: active = growth inhibition above about 70%; inactive = the rest.

What was measured:
[1] = NCI Yeast Anticancer Drug Screen. Data for the rad50 strain (AID 155);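 note: 0% = growth of vehicle-only cultures of the same strain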; details: S. cerevisiae rad50 strain growth inhibition, active compounds read high; at 50.0 µM unless noted
Summary of the method: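 Growth of the mutant yeast was measured after compound exposure and referenced to vehicle-treated cultures.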

[2] = NCI Yeast Anticancer Drug Screen. Data for the mec2-1 strain (AID 157); details: S. cerevisiae mec2-1 strain, active compounds read high; at 50.0 µM unless noted
Summary of the method: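 Cells of the genetically defined mec2-1 yeast strain are incubated with test compound. Inhibition of growth is calculated against vehicle-treated controls.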

[3] = NCI Yeast Anticancer Drug Screen. Data for the sgs1 mgt1 strain (AID 161);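 note: 0% = growth of cultures given vehicle only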; details: S. cerevisiae sgs1 mgt1 strain, active compounds read high; at 50.0 µM unless noted
Summary of the method: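 Test agents were incubated with a DNA-repair-mutant yeast strain. Growth was then read and compared against vehicle-treated controls.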

[4] = NCI Yeast Anticancer Drug Screen. Data for the cln2 rad14 strain (AID 165);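 note: 0% = growth equal to vehicle treated cultures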; details: S. cerevisiae cln2 rad14 strain, active compounds read high; at 50.0 µM unless noted
Summary of the method: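 The screen exposed genetically defined yeast (cln2 rad14) to test compounds and scored growth inhibition relative to vehicle-treated controls.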

[5] = NCI Yeast Anticancer Drug Screen. Data for the bub3 strain (AID 167); details: S. cerevisiae bub3 mutant strain, active compounds read high; at 50.0 µM unless noted
Summary of the method: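 Whole-cell yeast assay. The mutant strain was incubated with compounds, and growth inhibition was determined by comparison with vehicle-treated cells.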

[6] = NCI Yeast Anticancer Drug Screen. Data for the mlh1 rad18 strain (AID 175); details: S. cerevisiae mlh1 rad18 strain growth inhibition, active compounds read high; at 50.0 µM unless noted
Summary of the method: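 Compound-treated yeast growth, normalised to vehicle controls. Strain bears defined DNA repair mutations.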

Measured: growth inhibition

CC(=O)NC(CCCCNC(=O)N(CCCl)N=O)C(=O)NCc1ccccc1 (stereo unspecified)
inactive: [1] 1.2% | [2] -1.15% | [3] 0.7% | [4] 14.7% | [5] -2.35% | [6] -1.85%

CC/C(CC(=O)CCC(=O)Nc1c(C)cccc1C)=N\NC(=O)NN
inactive: [1] -19.4% | [2] -22% | [3] -4.15% | [4] 24.6% | [5] 3% | [6] -8.5%

CCOc1ccccc1NC(=O)C(=O)C(C(=O)c1ccc2ccccc2c1)C1OC(=O)c2ccccc21 (stereo unspecified)
inactive: [1] -4% | [2] 4.35% | [3] 13.6% | [4] -50% | [5] 12.5% | [6] 0.45%

O=C(NC(CO)Cc1ccccc1)OCc1ccccc1 (stereo unspecified)
inactive: [1] -4.15% | [2] -5.25% | [3] 0% | [4] 5.45% | [5] 8.1% | [6] -7.65%

CN(C)c1ccc(/C=N/Nc2nc3ccccc3c(=O)n2-c2ccccc2)cc1
inactive: [1] -3.05% | [2] -16.1% | [3] 6.55% | [4] 17.9% | [5] 26.1% | [6] -3.7%

COC(=O)[C@]1(c2ccc(N(C)C)cc2OC)C[C@@H]2CCCN(CCc3c1[nH]c1ccccc31)C2
inactive: [1] -5.8% | [2] -4.35% | [3] -11.5% | [4] 18.4% | [5] -0.65% | [6] 21.6%

O=Cc1cccc2ccc3cccc(C(=O)Cl)c3c12
inactive: [1] 20.4% | [2] 46.9% | [3] 37.8% | [4] 18% | [5] 62.5% | [6] 32.5%

CC1CC(NC(=S)N(C)C)CC(C)(C)C1 (stereo unspecified)
inactive: [1] 6.9% | [2] 3.65% | [3] 18.8% | [4] -10.8% | [5] 47.9% | [6] 3.55%

CCOc1ccc(N=Nc2c(O)n(-c3ccc(Cl)cc3)c(=S)n(-c3ccccc3)c2=O)cc1
inactive: [1] -15.2% | [2] 2.5% | [3] 7.85% | [4] -0.15% | [5] 32.5% | [6] 26.4%

CC(c1cccc(O)c1)N(C)C (stereo unspecified)
inactive: [1] 5.9% | [2] -2.2% | [3] 0.7% | [4] -10.4% | [5] 1.25% | [6] -3.85%

O=C1c2ccccc2C(=Cc2cccc([N+](=O)[O-])c2)c2ccccc21
inactive: [1] 15.6% | [2] 18.4% | [3] -6.35% | [4] 9.75% | [5] 4.2% | [6] 0.6%

CC(=O)C[N+](C)(C)C
inactive: [1] -12.9% | [2] -17.1% | [3] -14.8% | [4] -7.45% | [5] -20.8% | [6] 12.7%

O=NN1C(c2ccccc2)CNC(=O)CC1c1ccccc1 (stereo unspecified)
inactive: [1] -27% | [2] -1.4% | [3] -1.65% | [4] -8% | [5] 20.6% | [6] -18.2%

c1ccc(CC2=NCCO2)cc1
inactive: [1] -5.55% | [2] 2.25% | [3] -3.3% | [4] -33% | [5] 3.85% | [6] -25.9%

COC1C(O)C(n2ncc3c(SC)nc(SC)nc32)OC1C(O)CO (stereo unspecified)
inactive: [1] 16.3% | [2] -3.95% | [3] -16.2% | [4] 8.95% | [5] -4% | [6] 14.4%

COC(=O)CC1(C(=O)OC)NC(=O)c2cc(OC)c(Cl)cc2N1 (stereo unspecified)
inactive: [1] -4.2% | [2] 7.6% | [3] -7.1% | [4] 13.6% | [5] -4.9% | [6] -19.6%

CC(O)CNC1=CC(=O)C(=O)c2ccccc21 (stereo unspecified)
inactive: [1] -13.3% | [2] -26.1% | [3] 4.8% | [4] 4.3% | [5] 20.4% | [6] -20.6%

Cc1cccc(C)c1I
inactive: [1] -35% | [2] -8.55% | [3] -67.2% | [4] -25.9% | [5] -46.5% | [6] -50.1%

COC(=O)OCCOC(=O)OC
inactive: [1] 3.15% | [2] 1.5% | [3] -8.45% | [4] 18.1% | [5] 15.3% | [6] 9.5%

N#C/C(=C\c1ccco1)C1CCC([N+](=O)[O-])CC1 (stereo unspecified)
inactive: [1] -5.05% | [2] -1.5% | [3] 4.35% | [4] -101% | [5] 2.85% | [6] -4.85%

COc1ccc(C(OC(=O)Oc2ccccc2)c2ccccc2)cc1 (stereo unspecified)
inactive: [1] -9.1% | [2] 6.55% | [3] -6.9% | [4] -20.1% | [5] -16.4% | [6] 7%

CCOC(=O)C1Oc2ccc([N+](=O)[O-])cc2C1(C)O (stereo unspecified)
inactive: [1] -1.15% | [2] 0.75% | [3] -6.85% | [4] 22.6% | [5] 1.85% | [6] -4.45%

C/C(=N\N/C=N/S(=O)(=O)c1ccccc1)c1ccccc1
inactive: [1] -12.2% | [2] 4.55% | [3] -6.35% | [4] 5.6% | [5] 0.55% | [6] -1.55%

CCOP(=O)(OCC)C(C)(CC)N/C(=N/C(NC(C)=O)(C(F)(F)F)C(F)(F)F)NC1=NC(C(F)(F)F)(C(F)(F)F)N=C(C(F)(F)F)O1 (stereo unspecified)
inactive: [1] 1.65% | [2] 4.65% | [3] -26.8% | [4] 5.3% | [5] -3.1% | [6] -34.1%

O=C(Nc1ccccc1)Nc1ccc2c(c1)oc1ccccc12
inactive: [1] 8.85% | [2] 6.7% | [3] 9.6% | [4] 28% | [5] 10.9% | [6] 25.6%

COc1ccc2oc(-c3cc4cc(OC)ccc4o3)cc2c1
inactive: [1] -10.7% | [2] -5.7% | [3] -12.8% | [4] -17.9% | [5] -61.2% | [6] -0.55%

C(CCCC1CO1)CCC1CO1 (stereo unspecified)
inactive: [1] 24.5% | [2] 18.3% | [3] 17.7% | [4] -36.5% | [5] 11.1% | [6] 7.65%

CCN1CCC(O)C1 (stereo unspecified)
inactive: [1] 18.6% | [2] -0.1% | [3] 19.2% | [4] 14.2% | [5] 26% | [6] 30.9%

COc1ccc2c(CSc3ncnc4nc[nH]c34)cc(=O)oc2c1
inactive: [1] 12.4% | [2] 21.8% | [3] 13.1% | [4] -14.7% | [5] 25.4% | [6] 34.9%

NC(=S)Nc1nnc(-c2ccc(-c3nnc(NC(N)=S)o3)cc2)o1
inactive: [1] 18.4% | [2] 6.65% | [3] -21.2% | [4] 5.35% | [5] 2.05% | [6] -8.05%

Nn1c(-c2cccc(Cl)c2)nc2ccccc2c1=O
inactive: [1] -18.6% | [2] 5.45% | [3] 13% | [4] 25.7% | [5] 17.9% | [6] 36.8%

ClCc1ccc(OCc2ccccc2)cc1
inactive: [1] -2.85% | [2] -1.45% | [3] -11.2% | [4] 9.3% | [5] -29.1% | [6] -6.25%

COc1cc(C2c3cc4c(cc3OC(NN=C(C)C)C2C)OCO4)cc(OC)c1O (stereo unspecified)
inactive: [1] 14.2% | [2] 1.7% | [3] 9.65% | [4] 4.5% | [5] 12.8% | [6] 10.9%

COc1cc(C2CC(C)(Nc3ccccc3)Oc3cc4c(cc32)OCO4)cc(OC)c1OC (stereo unspecified)
inactive: [1] -6.35% | [2] -13.7% | [3] -3.55% | [4] 4.95% | [5] 4.1% | [6] -14.2%

COC1CCC(OS(C)(=O)=O)C(C)O1 (stereo unspecified)
inactive: [1] 16.8% | [2] -45.9% | [3] 4.6% | [4] -2.15% | [5] -38.7% | [6] 9.85%

Cc1ccc(NC(=O)c2ccc(OP(=O)(O)Nc3ccc(C)cc3)cc2)cc1
inactive: [1] -22.6% | [2] -21.8% | [3] -8.05% | [4] -3.15% | [5] -5.2% | [6] -4.1%

O=C(O)/C(I)=C(\I)c1ccccc1
inactive: [1] -0.55% | [2] -6.7% | [3] 4.7% | [4] -9.3% | [5] 2.45% | [6] 8.5%

C/C(CC(=O)Nc1cc(Cl)c(Cl)cc1Cl)=N\NS(=O)(=O)c1ccc(C)cc1
inactive: [1] -3.05% | [2] -6.8% | [3] 3.35% | [4] -53.9% | [5] -1.2% | [6] 2.75%

Cc1c(CCCl)c(N=P(c2ccccc2)(c2ccccc2)c2ccccc2)n2c(nc3ccccc32)c1C#N
inactive: [1] 29.1% | [2] -2.1% | [3] -7.75% | [4] 12.5% | [5] -5.05% | [6] 18.6%

CCC1([N+](C)(C)C)CSC1C (stereo unspecified)
inactive: [1] 5.15% | [2] 2.9% | [3] 4.35% | [4] -26.6% | [5] -8.65% | [6] -0.95%

O=C(Cc1ccccc1)C(c1ccccc1)C(c1ccccc1)c1ccccc1 (stereo unspecified)
inactive: [1] -12.8% | [2] -11.8% | [3] 5.25% | [4] 13.6% | [5] -2.25% | [6] -1.25%
